We go through 26 molecules from PubChem BioAssay (EPA / NIEHS).

Active and inactive are the calls of the source. How the source made its calls: active means hit-call score of the fitted dose curve at least 0.9, where 1 is the maximum; inconclusive means response in the unintended direction; inactive means score below 0.9.

The assay relates to rat CYP3A1, gene 25642. The assay can be described thus: NVS_ADME_rCYP3A1: NovaScreen (NVS) CYP450-related Enzyme Activity (ADME) Assay for rat CYP3A1 (AID 2283126). As to the method:
NVS_ADME_rCYP3A1 is a biochemical, single-readout assay that uses extracted gene-proteins in a cell-free assay. Measurements were taken 0.5 hour after chemical dosing in a 96-well plate.NVS_ADME_rCYP3A1 is one of one assay component(s) measured or calculated from the NVS_ADME_rCYP3A1 assay. It is designed to make measurements of enzyme activity, a form of enzyme reporter, as detected with fluorescence intensity signals by Fluorescence technology.Data from the assay component NVS_ADME_rCYP3A1 was analyzed into 1 assay endpoint. This assay endpoint, NVS_ADME_rCYP3A1, was analyzed in the positive analysis fitting direction relative to Acetonitrile as the negative control and baseline of activity. Using a type of enzyme reporter, loss-of-signal activity can be used to understand changes in the enzymatic activity as they relate to the gene Cyp3a23/3a1. Furthermore, this assay endpoint can be referred to as a primary readout, because this assay has produced multiple assay endpoints where this one serves a enzymatic activity function. To generalize the intended target to other relatable targets, this assay endpoint is annotated to the cyp intended target family, where the subfamily is xenobiotic metabolism.
Binding assays used specific radioligands (tritiated, iodinated) with non-radioactive competitive displacement ligands in agonist or antagonist protocols (as indicated) and various reference compounds and inhibitors to titrate specific binding to receptors and transporters. Most enzyme assays (CYPs, kinases, phosphatases, proteases, HDACs) used recombinant protein and specific substrates (fluorescence mostly, some colorimetric and radioactive) and inhibitors, followed by a biochemical separation of substrate and product. All assays for the biochemical HTS were initially run in duplicate at a single concentration (10 uM for CYP450 assays and 25 uM for all others). Assay-chemical combinations meeting a pre-defined threshold (e.g., 30% inhibition and other criteria defined below) were then run in singleton concentration-response format with maximum concentration of 20 uM for CYPs and 50 uM for all others. Each assay was run with positive and negative controls, and concurrent controls on every plate. The follow-up (secondary) screen tested active chemical-pairs in concentration series, as well as a few additional assays not tested in the primary screen, some selected negative inactives, and several cases re-run in the concentration series for confirmatory purposes.
`C#CCC1=C(C)C(OC(=O)C2C(C=C(C)C)C2(C)C)CC1=O` (stereo unspecified): the concentration at half-maximal activity (AC50) (commonly the concentration giving half of the maximal activity seen) was 7.59 µM (active).
As to `FC(F)C(F)(F)OCC(Cn1cncn1)c1ccc(Cl)cc1Cl` (stereo unspecified), the AC50 was 3.65 µM (active).
On to `CCCSP(=O)(OCC)Oc1ccc(Br)cc1Cl` (stereo unspecified), for which the concentration at half-maximal activity (AC50) is 9.45 µM (active).
`S=C1NCCN1`: the molecule was classed as inactive.
Turning to `CC(C1CC1)C(O)(Cn1cncn1)c1ccc(Cl)cc1` (stereo unspecified), the concentration at half-maximal activity (AC50) was 0.384 µM (active).
Same read-out and setting: under `CCOP(=S)(OCC)Oc1cc(C)nc(C(C)C)n1` stands 6.82 µM (active).
For `CNc1cnn(-c2cccc(C(F)(F)F)c2)c(=O)c1Cl`, the concentration at half-maximal activity (AC50) was 2.91 µM (active).
As for `CCC(=O)Nc1ccc(Cl)c(Cl)c1`, the AC50 is 4.74 µM (active).
Same read-out and setting: under `CSC1=N[C@@](C)(c2ccccc2)C(=O)N1Nc1ccccc1` stands 2.77 µM (active).
In the case of `CC(C)=CC1C(C(=O)OCN2C(=O)C3=C(CCCC3)C2=O)C1(C)C` (stereo unspecified), the result was inactive.
In the case of `COc1ccc(C(=CC(=O)N2CCOCC2)c2ccc(Cl)cc2)cc1OC`, the AC50 was 3.86 µM (active).
Turning to `CCCOCC(=Nc1ccc(Cl)cc1C(F)(F)F)n1ccnc1`, the AC50 was 2.8 µM (active).
Take `CCOC(=O)CC(SP(=O)(OC)OC)C(=O)OCC` (stereo unspecified): the outcome was inactive.
For `CCOP(=S)(OCC)Oc1ccc2c(C)c(Cl)c(=O)oc2c1`, the AC50 was 1.22 µM (active).
Regarding `CC[C@H](C)[C@H]1O[C@]2(C=C[C@@H]1C)C[C@@H]1C[C@@H](C/C=C(\C)[C@@H](O[C@H]3C[C@H](OC)[C@@H](O[C@H]4C[C@H](OC)[C@@H](NC)[C@H](C)O4)[C@H](C)O3)[C@@H](C)/C=C/C=C3\CO[C@@H]4[C@H](O)C(C)=C[C@@H](C(=O)O1)[C@]34O)O2`, the AC50 is 7.04 µM (active).
On the same count and under the same terms, under `O=C(O)c1cc(Oc2ccc(C(F)(F)F)cc2Cl)ccc1[N+](=O)[O-]` stands 5.89 µM (active).
In the case of `CCOP(=S)(OCC)Oc1ccc([N+](=O)[O-])cc1`, the half-maximal activity concentration (AC50) was 6.9 µM (active).
Same read-out and setting: under `CCc1cccc(C)c1N(C(=O)CCl)C(C)COC` (stereo unspecified) stands 6.49 µM (active).
As for `COc1cccc(C(=O)NN(C(=O)c2cc(C)cc(C)c2)C(C)(C)C)c1C`, the AC50 was 0.331 µM (active).
Consider `CCOP(=O)(NC(C)C)Oc1ccc(SC)c(C)c1` (stereo unspecified), for which the concentration at half-maximal activity (AC50) was 7.98 µM (active).
On the same count and under the same terms, under `CSc1nc(NC(C)C)nc(NC(C)C)n1` stands 5.92 µM (active).
Same read-out and setting: under `Cc1cc(C2CC2)nc(Nc2ccccc2)n1` stands 10.7 µM (active); under `CCOP(=O)(SC(C)CC)N1CCSC1=O` (stereo unspecified), 6.64 µM (active).
The same measure, in the same setting: under `C[Si](Cn1cncn1)(c1ccc(F)cc1)c1ccc(F)cc1` stands 1.23 µM (active).
Take `COP(=O)(OC)SCn1c(=O)oc2cc(Cl)cnc21`: the AC50 is 9.11 µM (active).
Consider `CCOP(=O)(OCC)Oc1cc(C)nc(C(C)C)n1`, for which the outcome was inactive.
